Experimental data from PubChem BioAssay (NCATS).
Values joined by “and” are separate entries in the source; they are usually repeats but may differ in a detail not shown here. Identical values can stand only once. Inconclusive results are not listed. Active and inactive are the calls of the source. Unless noted, the call rests on the fitted dose curve; in most records, active means well fitted curve in the direction sought with a large enough effect; inconclusive means small, poorly fitted or top-dose-only effect, or another doubt; inactive means no such curve, though single readings can be large; an effect the other way counts as inactive or inconclusive.

Experiments:
[1] = target: phosphoglycerate mutase (Leishmania major) (UniProt Q4Q090); test: qHTS Validation Assay to Find Inhibitors of Phosphoglycerate Mutase (AID 504548); further: series mostly up to about 58 µM; on the % scale 0 is the no-effect control and ±100 the full control effect
phosphoglycerate mutase (Leishmania major), sequence (Q4Q090 1-553): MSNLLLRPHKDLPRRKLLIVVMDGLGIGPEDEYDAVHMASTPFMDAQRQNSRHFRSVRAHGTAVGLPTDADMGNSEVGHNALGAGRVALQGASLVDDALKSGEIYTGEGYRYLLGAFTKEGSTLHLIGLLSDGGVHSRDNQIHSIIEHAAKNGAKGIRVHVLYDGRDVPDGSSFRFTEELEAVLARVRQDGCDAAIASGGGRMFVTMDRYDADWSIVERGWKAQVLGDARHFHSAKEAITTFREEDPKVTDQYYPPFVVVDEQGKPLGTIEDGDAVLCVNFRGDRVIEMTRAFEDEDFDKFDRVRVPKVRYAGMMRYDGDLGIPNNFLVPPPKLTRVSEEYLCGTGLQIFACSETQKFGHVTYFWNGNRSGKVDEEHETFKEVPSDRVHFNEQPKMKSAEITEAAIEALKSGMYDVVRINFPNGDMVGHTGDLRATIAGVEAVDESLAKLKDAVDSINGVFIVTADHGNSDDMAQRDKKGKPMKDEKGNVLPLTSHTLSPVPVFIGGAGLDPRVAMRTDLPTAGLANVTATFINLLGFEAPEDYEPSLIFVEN
Method in brief: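 Lm PGAM 1.25nM final; 100 mM TEA pH 7.6, 5 mM MgCl2, 0.01% Tween-20; 45 min RT; Kinase-GloPlus, 10 min; end-point luminescence. Enzyme-free wells as negative controls.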

[2] = target: Ubiquitin carboxyl-terminal hydrolase 1 (Homo sapiens) (UniProt O94782); test: Inhibitors of USP1/UAF1: Pilot qHTS (AID 504865); further: nearly all actives have a fitted effect of over 35% in size; further: potency means the concentration at half of the fitted maximal effect
Ubiquitin carboxyl-terminal hydrolase 1 (Homo sapiens), sequence (O94782 whole entry, looked up): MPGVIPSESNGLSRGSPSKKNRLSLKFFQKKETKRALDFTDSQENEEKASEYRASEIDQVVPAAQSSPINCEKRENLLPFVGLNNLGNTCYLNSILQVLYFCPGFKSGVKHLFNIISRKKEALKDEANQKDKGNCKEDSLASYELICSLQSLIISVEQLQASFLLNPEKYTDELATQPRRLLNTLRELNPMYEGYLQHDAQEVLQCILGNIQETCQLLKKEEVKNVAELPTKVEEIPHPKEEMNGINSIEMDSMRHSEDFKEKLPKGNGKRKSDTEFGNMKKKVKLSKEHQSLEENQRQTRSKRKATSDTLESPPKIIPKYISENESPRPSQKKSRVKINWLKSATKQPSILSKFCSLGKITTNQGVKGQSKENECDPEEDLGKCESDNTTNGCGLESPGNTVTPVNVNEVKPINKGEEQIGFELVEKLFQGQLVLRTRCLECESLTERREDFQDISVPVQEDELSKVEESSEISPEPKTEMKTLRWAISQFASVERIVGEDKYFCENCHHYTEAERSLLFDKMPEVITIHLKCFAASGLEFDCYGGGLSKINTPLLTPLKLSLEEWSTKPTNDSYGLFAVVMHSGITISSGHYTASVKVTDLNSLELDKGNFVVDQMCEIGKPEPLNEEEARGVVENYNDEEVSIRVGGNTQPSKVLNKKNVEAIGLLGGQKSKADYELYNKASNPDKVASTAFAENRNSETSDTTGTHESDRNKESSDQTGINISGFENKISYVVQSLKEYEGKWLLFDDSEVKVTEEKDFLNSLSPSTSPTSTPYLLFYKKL
Method in brief: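 USP1/UAF1 complex at 1 nM preincubated 15 min at room temperature with compound, then Ub-Rho substrate added at 150 nM final. Fluorescence (480/540 nm) read kinetically in 50 mM HEPES pH 7.8, 0.5 mM EDTA, 1 mM TCEP, 0.1 mg/ml BSA, 0.01% Tween-20.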

[3] = qHTS for Inhibitors of ATXN expression: Validation of Cytotoxic Assay (AID 588349); further: on the % scale 0 is the no-effect control and ±100 the full control effect
Method in brief: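 Cytotoxicity counter-screen: ATP-based luminescent viability (CellTiter Glo) after 72 hr exposure of HEK293 cells to a compound titration at 37 degrees C.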

[4] = qHTS for Inhibitors of ATXN expression: Validation (AID 588378); further: series mostly up to about 57 µM; on the % scale 0 is the no-effect control and ±100 the full control effect; nearly all actives have a fitted effect of over 75% in size
Method in brief: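 HEK293 cells carrying ATXN2-firefly luciferase reporter, treated with compound 24 h at 37 °C. Viability read first by CellTiter-Fluor (405/525 nm), then reporter expression by Bright-Glo luminescence; controls were a known ATXN2 expression inhibitor and a luciferase inhibitor.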

[5] = target: Estrogen receptor (Homo sapiens) (UniProt P03372); test: qHTS assay for small molecule agonists of estrogen receptor alpha signaling (AID 588514; calls by dose curve;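 further: 0% = vehicle only and 100% = reference agonist; nearly all actives have a fitted effect of over 70% in size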)
Estrogen receptor (Homo sapiens), sequence (P03372 whole entry, looked up): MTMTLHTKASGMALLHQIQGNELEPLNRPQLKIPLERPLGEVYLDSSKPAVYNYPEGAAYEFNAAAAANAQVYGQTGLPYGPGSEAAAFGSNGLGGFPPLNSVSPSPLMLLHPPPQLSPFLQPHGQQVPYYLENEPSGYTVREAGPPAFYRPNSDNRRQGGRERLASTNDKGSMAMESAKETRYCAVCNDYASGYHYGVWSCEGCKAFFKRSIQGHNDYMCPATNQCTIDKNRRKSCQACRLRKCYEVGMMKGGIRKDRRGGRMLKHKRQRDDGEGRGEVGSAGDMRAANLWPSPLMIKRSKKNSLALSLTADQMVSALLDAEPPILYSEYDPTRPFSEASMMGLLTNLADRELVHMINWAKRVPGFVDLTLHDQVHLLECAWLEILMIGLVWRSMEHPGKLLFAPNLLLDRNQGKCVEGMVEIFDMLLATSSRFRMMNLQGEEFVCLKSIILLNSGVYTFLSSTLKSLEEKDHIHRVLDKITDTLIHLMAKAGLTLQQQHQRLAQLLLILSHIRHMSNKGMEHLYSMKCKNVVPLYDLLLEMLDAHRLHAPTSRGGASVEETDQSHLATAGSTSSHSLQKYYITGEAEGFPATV
Method in brief: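 EC50 and efficacy came from Hill fits of beta-lactamase reporter signal (CCF4 dye, 2 h at room temperature) scaled between DMSO and 20 nM 17-beta-estradiol. Agonist mode: HEK293 ER-alpha-UAS-bla cells in charcoal/dextran-stripped serum medium, 18 h compound exposure at 37 C.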

[6] = target: Glucocorticoid receptor (Homo sapiens) (UniProt P04150); test: qHTS assay for small molecule agonists of glucocorticoid receptor signaling (AID 588532; active means well fitted curve in the direction sought with a large enough effect in the signal ratio, with a control signal flat; the % refers to the signal ratio;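 further: 100% = dexamethasone at 0.1 µM and 0% = DMSO only wells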); settings: HeLa MMTV-bla, beta-lactamase ratio, agonist, 18 h; stronger effect = higher value; percent of dexamethasone control, DMSO zero
Method in brief: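 Titration series, up to 92 uM, applied to GRE-bla HeLa cells for 18 h at 37 C. Detection by CCF4 FRET substrate after 2 h at RT.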

[7] = target: Glucocorticoid receptor (Homo sapiens) (UniProt P04150); test: qHTS assay for small molecule antagonists of glucocorticoid receptor signaling (AID 588533; active means well fitted inhibition curve with a large enough effect in the signal ratio, with a control signal flat, not every such curve was filed as active; the % refers to the signal ratio;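 further: cells stimulated with 2 nM dexamethasone as agonist; on the % scale 0 is the no-effect control and ±100 the full control effect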)
Method in brief: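 Antagonist-mode qHTS: compound titrations added to GRE-bla HeLa cells, then dexamethasone 2 nM final; 18 h, 37 C. CCF4 FRET fluorescence normalized to dexamethasone and DMSO; IC50 from Hill fit.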

[8] = qHTS assay for small molecule antagonists of peroxisome proliferator-activated receptor delta signaling (AID 588535; active means well fitted inhibition curve with a large enough effect in the signal ratio, with a control signal flat, not every such curve was filed as active; the % refers to the signal ratio;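 on max response: cells co-treated with a PPAR-delta agonist as stimulator during compound exposure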); settings: HEK293T PPARd-UAS-bla, beta-lactamase FRET ratio, 18 h; 460 nm channel
Method in brief: (§1)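 Inhibition of PPAR-delta response element-driven beta-lactamase expression is measured in HEK293T cells exposed to a compound titration series for 18 hrs at 37 C. Half-maximal inhibition comes from Hill equation fitting.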

[9] = target: Peroxisome proliferator-activated receptor delta (Homo sapiens) (UniProt Q03181); test: as above
Peroxisome proliferator-activated receptor delta (Homo sapiens), sequence (Q03181 whole entry, looked up): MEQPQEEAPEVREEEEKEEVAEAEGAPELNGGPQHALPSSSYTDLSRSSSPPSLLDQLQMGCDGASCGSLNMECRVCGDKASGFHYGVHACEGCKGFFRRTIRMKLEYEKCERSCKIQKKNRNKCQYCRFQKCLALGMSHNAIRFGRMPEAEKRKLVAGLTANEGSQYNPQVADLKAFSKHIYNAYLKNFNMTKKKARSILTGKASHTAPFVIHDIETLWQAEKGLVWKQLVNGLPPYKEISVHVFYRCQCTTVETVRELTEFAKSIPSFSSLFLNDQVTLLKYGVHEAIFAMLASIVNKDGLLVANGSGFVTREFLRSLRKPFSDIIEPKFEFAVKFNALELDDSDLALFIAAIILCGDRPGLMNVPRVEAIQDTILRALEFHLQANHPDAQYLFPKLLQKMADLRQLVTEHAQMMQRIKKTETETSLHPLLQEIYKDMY
Method in brief: as §1

[10] = target: Peroxisome proliferator-activated receptor gamma (Homo sapiens) (UniProt P37231); test: qHTS assay for small molecule agonists of peroxisome proliferator-activated receptor gamma signaling (AID 588536; active means well fitted curve in the direction sought with a large enough effect in the signal ratio, with a control signal flat, not every such curve was filed as active; the % refers to the signal ratio;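 further: 0% = DMSO basal wells and 100% = rosiglitazone at 2 µM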)
Peroxisome proliferator-activated receptor gamma (Homo sapiens), sequence (P37231 whole entry, looked up): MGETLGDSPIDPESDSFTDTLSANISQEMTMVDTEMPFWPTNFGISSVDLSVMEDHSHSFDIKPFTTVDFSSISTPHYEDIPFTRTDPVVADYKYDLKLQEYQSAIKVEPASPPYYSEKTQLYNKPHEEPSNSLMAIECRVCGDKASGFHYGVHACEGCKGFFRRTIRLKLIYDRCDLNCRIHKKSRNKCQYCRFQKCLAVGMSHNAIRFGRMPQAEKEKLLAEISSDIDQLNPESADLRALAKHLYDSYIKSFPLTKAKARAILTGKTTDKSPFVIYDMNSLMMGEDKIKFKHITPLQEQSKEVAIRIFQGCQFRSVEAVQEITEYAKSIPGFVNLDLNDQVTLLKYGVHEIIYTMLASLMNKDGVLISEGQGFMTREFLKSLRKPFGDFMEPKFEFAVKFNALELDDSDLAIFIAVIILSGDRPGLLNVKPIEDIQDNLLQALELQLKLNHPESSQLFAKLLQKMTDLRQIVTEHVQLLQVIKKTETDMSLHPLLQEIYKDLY
Method in brief: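 Compound treatment: 16 h, 37 C, HEK293 GeneBLAzer cells. Detection: CCF4, 2 h RT. Values: Hill-fit EC50, efficacy as % of 2 uM rosiglitazone.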

[11] = target: Peroxisome proliferator-activated receptor gamma (Homo sapiens) (UniProt P37231); test: qHTS assay for small molecule antagonists of peroxisome proliferator-activated receptor gamma signaling (AID 588537; active means well fitted inhibition curve with a large enough effect in the signal ratio, with a control signal flat, not every such curve was filed as active; the % refers to the signal ratio;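 further: reporter cells co-stimulated with 50 nM rosiglitazone agonist during compound treatment; % of control where 0% means no effect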)
Method in brief: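 Compounds are tested as concentration series for inhibition of rosiglitazone-driven (50 nM) reporter expression in GeneBLAzer PPAR-gamma-UAS-bla HEK293 cells. After 16 h at 37 C, CCF4 substrate is added for 2 h at room temperature and blue/green fluorescence is measured.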

[12] = qHTS assay for small molecule agonists of retinoid X receptor alpha signaling (AID 588544; calls by dose curve;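 on activation: 0% = DMSO basal wells and 100% = reference agonist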); settings: HEK293T RXRa-UAS-bla, beta-lactamase reporter, 18 h; 530 nm emission
[13] = target: Retinoic acid receptor RXR-alpha (Homo sapiens) (UniProt P19793); test: as above
Retinoic acid receptor RXR-alpha (Homo sapiens), sequence (P19793 whole entry, looked up): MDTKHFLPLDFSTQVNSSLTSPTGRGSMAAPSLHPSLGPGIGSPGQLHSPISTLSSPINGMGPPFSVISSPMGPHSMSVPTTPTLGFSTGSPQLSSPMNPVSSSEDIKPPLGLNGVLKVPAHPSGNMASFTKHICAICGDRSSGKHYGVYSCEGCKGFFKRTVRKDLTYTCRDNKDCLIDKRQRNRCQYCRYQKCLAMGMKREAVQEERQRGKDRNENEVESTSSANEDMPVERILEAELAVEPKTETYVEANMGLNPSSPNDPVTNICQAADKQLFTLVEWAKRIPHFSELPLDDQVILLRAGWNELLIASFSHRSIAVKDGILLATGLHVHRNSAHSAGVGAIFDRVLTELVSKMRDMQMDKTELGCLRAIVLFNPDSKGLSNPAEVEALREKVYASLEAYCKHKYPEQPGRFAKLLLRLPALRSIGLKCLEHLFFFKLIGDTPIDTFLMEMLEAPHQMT

[14] = target: Thyroid hormone receptor beta (Homo sapiens) (UniProt P10828); test: qHTS assay for small molecule agonists of thyroid hormone receptor beta signaling (AID 588545; calls by dose curve;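 further: 0% = DMSO only and 100% = 10 nM T3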)
Thyroid hormone receptor beta (Homo sapiens), sequence (P10828 whole entry, looked up): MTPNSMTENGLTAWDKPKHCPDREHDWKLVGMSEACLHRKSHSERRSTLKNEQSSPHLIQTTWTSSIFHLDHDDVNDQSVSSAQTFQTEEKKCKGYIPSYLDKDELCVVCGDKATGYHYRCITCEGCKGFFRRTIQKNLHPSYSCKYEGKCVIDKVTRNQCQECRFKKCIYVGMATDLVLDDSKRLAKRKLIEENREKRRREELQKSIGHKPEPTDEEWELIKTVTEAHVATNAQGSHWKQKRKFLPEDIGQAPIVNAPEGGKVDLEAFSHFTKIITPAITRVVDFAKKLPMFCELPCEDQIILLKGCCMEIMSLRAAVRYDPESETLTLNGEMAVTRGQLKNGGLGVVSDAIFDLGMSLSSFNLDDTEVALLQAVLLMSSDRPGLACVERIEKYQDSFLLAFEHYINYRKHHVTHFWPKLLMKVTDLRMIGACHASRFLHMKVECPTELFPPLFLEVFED
Method in brief: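 Stimulation of a TR-driven beta-lactamase reporter was quantified in GripTite HEK 293 cells. Compound series ran for 18 hrs; curves were normalized to T3 and DMSO controls and fitted to yield EC50.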

[15] = target: DNA dC->dU-editing enzyme APOBEC-3G (Homo sapiens) (UniProt Q9HC16); test: qHTS for inhibitors of Vif-A3G interactions: Validation (AID 588379); further: 0% is about no effect
Method in brief: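 Yellow fluorescence (Ex 488, Em 500-530) of Vif-coexpressing HeLa A3G-eYFP cells, scanned by Acumen cytometer, reports blocked A3G degradation. Cells plated at 700/well overnight at 37 deg C before compound addition, then a further overnight compound incubation at 37 deg C.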

[16] = target: Bile acid receptor (Homo sapiens) (UniProt Q96RI1); test: qHTS assay for small molecule antagonists of farnesoid X receptor signaling (AID 588526; calls by dose curve; further: on the % scale 0 is the no-effect control and ±100 the full control effect)
Bile acid receptor (Homo sapiens), sequence (Q96RI1 whole entry, looked up): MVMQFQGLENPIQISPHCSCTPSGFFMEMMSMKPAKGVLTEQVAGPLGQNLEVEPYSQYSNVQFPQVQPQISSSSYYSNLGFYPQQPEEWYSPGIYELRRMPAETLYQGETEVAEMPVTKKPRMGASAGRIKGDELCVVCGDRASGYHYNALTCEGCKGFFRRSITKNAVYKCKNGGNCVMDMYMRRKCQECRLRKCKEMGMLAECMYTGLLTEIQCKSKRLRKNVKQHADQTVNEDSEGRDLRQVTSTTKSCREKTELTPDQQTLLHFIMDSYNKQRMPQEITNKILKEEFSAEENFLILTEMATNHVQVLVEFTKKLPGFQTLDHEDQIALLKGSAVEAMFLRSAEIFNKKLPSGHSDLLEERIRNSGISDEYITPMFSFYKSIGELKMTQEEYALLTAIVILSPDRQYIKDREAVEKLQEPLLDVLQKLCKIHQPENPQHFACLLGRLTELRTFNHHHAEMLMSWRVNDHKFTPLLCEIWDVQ
Method in brief: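 Concentration-response titrations were fitted to the Hill equation for half-maximal inhibition and maximal response, with data normalised to 50 uM chenodeoxycholic acid and DMSO control wells. Cells: FXR-UAS-bla HEK293T, dialyzed FBS.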

[17] = target: Vitamin D3 receptor (Homo sapiens) (UniProt P11473); test: qHTS assay for small molecule antagonists of vitamin D receptor signaling (AID 588541; calls by dose curve)
Vitamin D3 receptor (Homo sapiens), sequence (P11473 whole entry, looked up): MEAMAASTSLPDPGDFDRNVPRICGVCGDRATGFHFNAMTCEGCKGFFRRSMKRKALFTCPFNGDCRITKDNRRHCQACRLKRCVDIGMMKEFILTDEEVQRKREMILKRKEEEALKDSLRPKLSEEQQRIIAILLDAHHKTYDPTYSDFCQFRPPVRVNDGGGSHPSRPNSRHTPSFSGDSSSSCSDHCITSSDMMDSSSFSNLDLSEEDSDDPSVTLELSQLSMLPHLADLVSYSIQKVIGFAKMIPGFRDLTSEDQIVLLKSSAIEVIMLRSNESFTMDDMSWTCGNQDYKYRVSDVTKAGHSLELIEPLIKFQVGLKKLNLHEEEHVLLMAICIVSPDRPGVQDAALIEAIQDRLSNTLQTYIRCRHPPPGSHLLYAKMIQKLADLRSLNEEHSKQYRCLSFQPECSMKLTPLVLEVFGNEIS
Method in brief: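 VDR-UAS-bla HEK293T cells (2000/well, 2% charcoal-stripped FBS) were treated with titrated compounds plus 1-alpha,25-dihydroxyvitamin D3 (50 nM or 3 nM final) for 16 h at 37 C. CCF4 beta-lactamase fluorescence was read; Hill fits gave IC50.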

[18] = target: Vitamin D3 receptor (Homo sapiens) (UniProt P11473); test: qHTS assay for small molecule agonists of vitamin D receptor signaling (AID 588543; calls by dose curve;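 further: 0% = DMSO basal and 100% = reference agonist control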)
Method in brief: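 VDR-UAS-bla HEK293T cells, 2000/well, 2% charcoal-stripped FBS; compound titration 16 h at 37 C; CCF4 beta-lactamase ratio read. Normalized to 50 nM 1-alpha,25-dihydroxyvitamin D3 (100%) and DMSO; Hill fit gives EC50, efficacy.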

[19] = target: Androgen receptor (Homo sapiens) (UniProt P10275); test: qHTS assay for small molecule agonists of androgen receptor signaling (AID 588515; active means well fitted curve in the direction sought with a large enough effect in the signal ratio, with a control signal flat; the % refers to the signal ratio; further: on the % scale 0 is the no-effect control and ±100 the full control effect); settings: AR-UAS-bla HEK293, beta-lactamase ratio, agonist 16 h; stronger effect = higher value
Method in brief: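 Stimulation of an AR-responsive β-lactamase reporter in GripTite HEK293 cells was measured after 16 h compound exposure at 37 °C, via CCF4 fluorescence after 2 h RT. EC50 from Hill fits, normalized to R1881 at 30 nM.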

[20] = target: Androgen receptor (Homo sapiens) (UniProt P10275); test: qHTS assay for small molecule antagonists of androgen receptor signaling (AID 588516; active means well fitted curve in the direction sought with a large enough effect in the signal ratio, with a control signal flat, not every such curve was filed as active; the % refers to the signal ratio; further: on the % scale 0 is the no-effect control and ±100 the full control effect)
Method in brief: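 AR-UAS-bla GripTite HEK 293 cells (2000/well) treated with compound titrations plus 10 nM R1881 for 16 h at 37C. Beta-lactamase read by CCF4 FRET (460/530 nm); IC50 from Hill fits, normalized to R1881 and DMSO control wells.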

CC(C)Cc1ccc(C(C)C(=O)O)cc1 (stereo unspecified)
27.4%: max response [12]
inactive: outcome [1] | Potency [2] | outcome [3] | Potency [4] | outcome [5] | activation [6] -8.45% | Potency [7] | outcome [9] | outcome [10] | Potency [11] | outcome [13] | outcome [14]
43%: max response [8]

COc1ccc2[nH]cc(CCNC(C)=O)c2c1
inactive: outcome [1] | Potency [2] | outcome [3] | Potency [4] | outcome [15] | outcome [5] | Potency [16] | activation [6] -4.76% and 1.7% and -3.63% | Potency [7] | outcome [9] | outcome [10] | Potency [11] | outcome [17] | outcome [18] | outcome [13] | outcome [14]
4.26% and -2.38% and 20.7%: max response [12]
14.8% and 21.6% and 4.95%: max response [8]

NC(=O)OCC(COC(N)=O)c1ccccc1
inactive: outcome [1] | Potency [2] | outcome [3] | Potency [4] | outcome [15]

O=C(c1ccc(F)cc1)C1CCN(CCn2c(=O)[nH]c3ccccc3c2=O)CC1
inactive: outcome [1] | Potency [2] | outcome [3] | Potency [4] | outcome [15]

CC(C)(Oc1ccc(C2CC2(Cl)Cl)cc1)C(=O)O (stereo unspecified)
inactive: outcome [1] | Potency [2] | outcome [3] | Potency [4] | activation [19] -8.82% | outcome [20] | activation [6] -2.49% | Potency [7] | outcome [9] | Potency [11] | outcome [17] | outcome [18] | outcome [14]
-19.7%: max response [8]

Cc1cc(C(C)(C)C)c(O)c(C)c1CC1=NCCN1
inactive: outcome [1] | Potency [2] | outcome [3] | outcome [15]

Cn1cnc2c1c(=O)[nH]c(=O)n2C
inactive: outcome [1] | Potency [2] | outcome [3] | Potency [4] | outcome [15] | Potency [16] | activation [6] -4.06% | Potency [7] | outcome [9] | outcome [10] | Potency [11] | outcome [17] | outcome [18] | outcome [14]
-1.33%: max response [8]

CCOC(=O)C(C)(C)Oc1ccc(Cl)cc1
-9.24%: max response [12]
-15.2%: max response [8]
inactive: outcome [1] | Potency [2] | outcome [3] | Potency [4] | Potency [16] | activation [6] -5.3% | Potency [7] | outcome [9] | outcome [10] | Potency [11] | outcome [17] | outcome [18] | outcome [13] | outcome [14]

CC(C)C(=O)Nc1ccc([N+](=O)[O-])c(C(F)(F)F)c1
inactive: outcome [1] | Potency [2] | outcome [3] | Potency [16] | outcome [10] | Potency [11] | outcome [14]

NCCS(=O)(=O)O
-14.9%: max response [12]
inactive: outcome [1] | Potency [2] | outcome [3] | Potency [4] | outcome [15] | outcome [5] | activation [6] 1.42% | Potency [7] | outcome [10] | Potency [11] | outcome [17] | outcome [18] | outcome [13] | outcome [14]

Cc1ccc(C(=O)Nc2ccc(S(=O)(=O)O)c3cc(S(=O)(=O)O)cc(S(=O)(=O)O)c23)cc1NC(=O)c1cccc(NC(=O)Nc2cccc(C(=O)Nc3cc(C(=O)Nc4ccc(S(=O)(=O)O)c5cc(S(=O)(=O)O)cc(S(=O)(=O)O)c45)ccc3C)c2)c1
active: Potency [2] 14.1 µM and 7.94 µM and 5.01 µM
inactive: outcome [1] | outcome [3] | Potency [4] | outcome [15]

NS(=O)(=O)c1cc2c(cc1Cl)NCNS2(=O)=O
inactive: outcome [1] | Potency [2] | outcome [3] | Potency [4] | outcome [5] | Potency [16] | activation [6] -0.573% | Potency [7] | outcome [10] | Potency [11] | outcome [17] | outcome [18] | outcome [13] | outcome [14]
1.78% and -10.2%: max response [12]

CC[N+](CC)(CC)CCOc1cccc(OCC[N+](CC)(CC)CC)c1OCC[N+](CC)(CC)CC
inactive: outcome [1] | outcome [3] | Potency [4]
